Source: PubChem BioAssay AID1851 (National Center for Advancing Translational Sciences (NCATS), 2009)
Screen size: about 16,000 compounds; about 4,000 (25%) were called active. Another 26% or so got no clear call; they are omitted. Only a sample is shown. Unmarked numbers belong to inactive results. Calls follow the shape of the dose curve; as a rule, active = well fitted curve in the direction sought with a large enough effect; inconclusive = small, poorly fitted or top-dose-only effect, or effect the other way; inactive = no such curve, though single readings can be large or run the other way.
% is scaled to controls: 0 for no effect and ±100 for the full control effect.

Each compound was assayed against Cytochrome P450 2C9 (Homo sapiens) (UniProt P11712) (assay: Cytochrome panel assay with activity outcomes). Details: recombinant CYP, pro-luciferin dealkylation, luminescence, p450-cyp2c9; series mostly up to 57.1 µM; activity, negative = inhibition: at the top concentration.
Cytochrome P450 2C9 (Homo sapiens), sequence (P11712 whole entry, looked up): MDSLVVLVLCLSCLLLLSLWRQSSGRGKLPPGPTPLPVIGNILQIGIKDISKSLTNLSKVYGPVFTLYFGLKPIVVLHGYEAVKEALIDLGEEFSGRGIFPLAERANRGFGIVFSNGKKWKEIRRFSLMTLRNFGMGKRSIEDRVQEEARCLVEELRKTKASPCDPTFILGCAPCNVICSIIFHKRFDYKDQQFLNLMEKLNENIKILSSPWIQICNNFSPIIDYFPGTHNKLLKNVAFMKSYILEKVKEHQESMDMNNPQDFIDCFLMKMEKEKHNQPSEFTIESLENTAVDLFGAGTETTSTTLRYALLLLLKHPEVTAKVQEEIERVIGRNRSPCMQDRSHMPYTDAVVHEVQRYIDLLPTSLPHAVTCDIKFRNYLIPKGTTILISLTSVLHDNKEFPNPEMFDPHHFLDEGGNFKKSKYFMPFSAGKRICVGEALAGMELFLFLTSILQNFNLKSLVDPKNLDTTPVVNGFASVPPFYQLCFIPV
In the case of `CO[C@H]1COC(=O)C/C=C\[C@H](C)COC(=O)[C@@H](C)NC(=O)C/C=C\[C@@H]1C`, the activity, negative = inhibition is reported as -24.8% [at 11.4 µM]. For `Cc1sc2ccccc2[n+]1CCC(C)S(=O)(=O)[O-]` (stereo unspecified), the “activity, negative = inhibition” value was -33%. `Cc1ccccc1S(=O)(=O)O[C@@H]1NS(=O)(=O)c2ccccc21` was tested, and the activity, negative = inhibition was 20.8% [at 11.4 µM]. In the case of `Cc1ccc(NC(=O)CSCC(=O)Nc2ccc(N3CCOCC3)c(Cl)c2)cc1`, the AC50 is reported as 5010 nM (active). For `C/C(=C\c1ccco1)C1C(C#N)=C(N)Oc2n[nH]c(-c3ccccc3)c21` (stereo unspecified), the AC50 was 89.1 nM (active). `Cn1c(=O)c(-c2cccc(C#N)c2)nc2cnc(Oc3ccccc3)nc21` was tested, and the “activity, negative = inhibition” value was 4.28%. With `CCCC(=O)Nc1ccc2nc(SCC(=O)Nc3ccc(N4CCOCC4)c(Cl)c3)sc2c1` the AC50 was 2240 nM (active). Work on `CC(C)(C)N1C(=O)[C@@H]2[C@H]3C(=CC[C@H]2C1=O)C(=O)[C@H]1O[C@H]1[C@H]3O` yielded an activity, negative = inhibition of 4.81% [at 11.4 µM]. In the case of `Cc1ccc(Cl)cc1-n1c(=O)cc(N2CC(C)OC(C)C2)[nH]c1=O` (stereo unspecified), the “activity, negative = inhibition” value is reported as 35.2%. `Cc1cccc(CNc2cc(-c3ccc(C(=O)N(C)C)cc3)ncn2)c1` gave an activity, negative = inhibition of 5.16% [at 2.29 µM]. With `O=C(c1ccco1)N1CCC2(CC1)CN(c1ccccn1)C2` the “activity, negative = inhibition” value was 2.21%. Compound `Cc1cc(CC(=O)O)n(C)c1C(=O)c1ccc(Cl)cc1` has an activity, negative = inhibition of -17.2% [at 25.6 µM]. For `CNc1ncnc2ccc(-c3cccc(OC)c3)cc12`, the AC50 was 501 nM (active). In the case of `O=C(O)c1cc2cc(Cc3cccnc3)ccc2o1`, the “activity, negative = inhibition” value is reported as 0.178%. With `Cc1ccc(CNC(=O)CCc2c(C)nc3ncnn3c2C)cc1` the “activity, negative = inhibition” value was 0.499%. With `CN(C)Cc1ccccc1-c1nc(NCc2cccs2)c2ccccc2n1` the activity, negative = inhibition was 5.46% [at 2.29 µM]. In the case of `CCC[C@H](Sc1nc(N)nc2nc[nH]c12)C(=O)O`, the activity, negative = inhibition is reported as -1.85% [at 11.4 µM]. `CN(C)C(=O)c1ccc(-c2ccc3ncnc(NCc4cccs4)c3c2)cc1` showed an activity, negative = inhibition of 8.22% [at 2.29 µM]. With `Cc1cccc(CNc2ncnc3ccc(-c4ccc5c(c4)OCO5)cc23)c1` the AC50 was 316 nM (active). In the case of `Cc1cccc(N2CCN(C(=O)CSCc3c(C)noc3C)CC2)c1C`, the AC50 is reported as 12600 nM (active). For `N[C@H](CCC(=O)NCC(=O)O)C(=O)O`, the “activity, negative = inhibition” value was -0.143%. In the case of `Cc1ccc(NC(=O)c2cc(N3C(=O)C4CC=CCC4C3=O)ccc2N2CCOCC2)cc1Cl` (stereo unspecified), the AC50 is reported as 11200 nM (active). With `CC(=O)Nc1sc2c(c1C(N)=O)CCCC2` the “activity, negative = inhibition” value was -29.9%. `CCc1cc2c(nc1CC)CCN(CC/C(C)=N/OC[C@@H](O)COCc1ccco1)C2` gave an activity, negative = inhibition of 17.1% [at 11.4 µM]. `C[C@@]1(CCOCc2ccccc2)NC(=O)NC1=O` showed an activity, negative = inhibition of -8.7% [at 11.4 µM]. For `COc1cccc(/C(O)=C2/C(=O)C(=O)N(c3cc(C)on3)C2c2cccs2)c1` (stereo unspecified), the AC50 was 14100 nM (active). In the case of `COc1ccc(CNc2ncnc3ccc(-c4ccc(C(=O)N(C)C)cc4)cc23)c(OC)c1`, the activity, negative = inhibition is reported as 1.99% [at 2.29 µM]. For `COc1ccc(/C=N/NC(=O)c2cccc([N+](=O)[O-])c2)cc1OS(=O)(=O)c1ccc(C)cc1`, the AC50 was 891 nM (active). For `Cc1ccc(-n2c(O)cnc2Nc2nc(C)cc(C)n2)cc1`, the “activity, negative = inhibition” value was 4.21%. `NC(=O)CC(c1ccccc1)c1ccco1` (stereo unspecified) was tested, and the “activity, negative = inhibition” value was -10%. With `CN(Cc1ccco1)C(=O)C1CCC(=O)N1Cc1ccc(F)cc1` (stereo unspecified) the “activity, negative = inhibition” value was -48.2%. In the case of `O=C(O)[C@@H]1[C@@H](C(=O)NCc2cccnc2)[C@@H]2C=C[C@@H]1O2`, the “activity, negative = inhibition” value is reported as 0.756% [at 11.4 µM]. `Cn1c(CN2CCCCC2)nc2cc(NC(=O)c3ccc(Cl)cc3)ccc21` was tested, and the “activity, negative = inhibition” value was -28.1%. With `CC(/C=N/NC(=O)c1cccc([N+](=O)[O-])c1)=C\c1ccccc1` the AC50 was 355 nM (active). `CC(C)(N)C(=O)N[C@@H]1C(=O)N2[C@@H]1SC(C)(C)[C@H]2C(=O)O` showed an activity, negative = inhibition of 14.5% [at 11.4 µM]. For `Cc1ccccc1NC(=O)CN1CCC(n2nnc3ccccc32)CC1`, the “activity, negative = inhibition” value was -20.6%. With `O=C(c1ccc(F)cc1)C1CCN(CCCCc2ccccc2)CC1` the “activity, negative = inhibition” value was 7.51%. Work on `CN1CCN(c2nc(-c3ccccc3C(F)(F)F)nc3ccccc23)CC1` yielded an activity, negative = inhibition of 1.94% [at 2.29 µM]. `CC(C)NC(=O)N1CCC2(CC1)CCN(C(=O)c1cccc(F)c1)CC2` was tested, and the “activity, negative = inhibition” value was 27.3%. In the case of `O=C(NCCNc1ccc([N+](=O)[O-])cc1)c1ccccc1Br`, the AC50 is reported as 14100 nM (active). `CCNc1ncc2nc(-c3cc(F)cc(F)c3)c(=O)n(CCOC)c2n1` was tested, and the “activity, negative = inhibition” value was -10.3%. `O=C(O)c1cc(=O)c2c(Cl)cc(Cl)cc2[nH]1` was tested, and the “activity, negative = inhibition” value was -5.88%. `N#CC(C#N)=CNCCN1CCN(C=C(C#N)C#N)CC1` gave an activity, negative = inhibition of 5.25% [at 11.4 µM]. For `O=C1c2ccccc2C(=O)C1c1ccccc1`, the “activity, negative = inhibition” value was -10.8% [at 25.6 µM]. `Cc1ccc(NCCC(=O)c2ccc(Cl)c(Cl)c2)cc1` was tested, and the AC50 was “inactive”. Work on `CCCCN(c1ccccc1)c1ncnc2c1cnn2C` yielded an activity, negative = inhibition of 1.33% [at 11.4 µM]. For `C=CC(=O)NC(NC(=O)C=C)c1ccc(Br)cc1`, the AC50 was “inactive”. With `COc1ccc2[nH]cc(CCNc3ncnc4ccc(-c5ccccc5C#N)cc34)c2c1` the AC50 was 316 nM (active). For `CNc1ccnc(-c2ccccc2C)n1`, the activity, negative = inhibition was 24.5% [at 2.29 µM]. For `COc1cccc(/C=N/NC(=O)c2cccc([N+](=O)[O-])c2)c1OS(=O)(=O)c1ccc(C)cc1`, the AC50 was 3550 nM (active). `CCOC(=O)Oc1c(OC)cc(C(=O)O[C@H]2C[C@H]3CN4CCc5c([nH]c6cc(OC)ccc56)[C@@H]4C[C@H]3[C@@H](C(=O)OC)[C@@H]2OC)cc1OC` gave an activity, negative = inhibition of -2.83% [at 25.6 µM]. `Nc1cc(Cl)nc(N/N=C/c2ccccc2[N+](=O)[O-])n1` was tested, and the “activity, negative = inhibition” value was 15.6%. With `O=S(=O)(c1ccccc1)N1CCC2(CCN(Cc3ccccc3)CC2)CC1` the AC50 was “inactive”. `O=C(/C=C/c1ccco1)NC(=S)Nc1ccc(N2CCOCC2)c(Cl)c1` was tested, and the AC50 was 4470 nM (active). For `COc1ccc(C2/C(=C(/O)c3ccccc3)C(=O)C(=O)N2c2ccccn2)c(OC)c1` (stereo unspecified), the AC50 was 15800 nM (active). `COc1ccc2[nH]cc(CCNc3ncnc4ccc(-c5cccnc5)cc34)c2c1` was tested, and the AC50 was 1000 nM (active).
